Measurements from PubChem BioAssay (EPA / NIEHS).
Results filed as inconclusive are left out. Activity calls are given as the source filed them. How the source made its calls: active means hit-call score of the fitted dose curve at least 0.9, where 1 is the maximum; inconclusive means response in the unintended direction; inactive means score below 0.9.

assay: CCTE_Mundy_HCI_iCellGluta_NOG_NeuriteCount: CCTE's Neurite Outgrowth Assay in iCellGluta cells for Neurite Count, Mundy Lab (AID 2284342);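 further: chemical exposure about 48 hours starting 2 hours after plating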
Protocol: CCTE_Mundy_HCI_iCellGluta_NOG is a multiplexed, cell-based-readout assay that uses iCell GlutaNeurons from FUJIFILM Cellular Dynamics, Inc. (FCDI), human glutamatergic enriched neurons derived from induced pluripotent stem (iPS) cells, with measurements taken at 50.33 hours after chemical dosing in a microplate: 96-well plate.CCTE_Mundy_HCI_iCellGluta_NOG_NeuriteCount is one of four components of the CCTE_Mundy_HCI_iCellGluta_NOG assay. It measures neurite outgrowth related to number of neurites using High Content Imaging of fluorescently labelled markers.Data from the assay component CCTE_Mundy_HCI_iCellGluta_NOG_NeuriteCount was analyzed at the endpoint CCTE_Mundy_HCI_iCellGluta_NOG_NeuriteCount in the positive analysis fitting direction relative to DMSO as the negative control and baseline of activity. Using a type of morphology reporter, loss-of-signal activity can be used to understand developmental effects.
Exposure starts 2 hours post-plating by adding 10 ul of the working solution to 90 ul of media in the wells for a 1/10 dilution. Forty-eight hours after chemical treatment cells are fixed by direct addition of 100 ul of warm (37C) Dulbecco's phosphate buffered saline (DPBS) fixative solution containing 8% paraformaldehyde, 8% sucrose, and 0.1% of 3 mg/ml Hoechst 33342 into each well. Primary antibodies are prepared by dilution in Immunocytochemical Staining Buffer (ISB), 10X Dulbecco's PBS, 0.1% Saponin, 5% Bovine Serum Albumin, 0.5% NaN3 (Sodium Azide) and betaIII-tubulin (rabbit anti-betaIII-tubulin, 1:800) followed by Alexa Fluor-488 secondary (1:500) to label neuronal cell bodies and neurites. A Cellomics ArrayScan VTi HCS Reader is used for automated image acquisition and analysis of neurite outgrowth.

| SMILES | outcome | AC50 |
| --- | --- | --- |
| O=C(O)C=CC(F)(C(F)(F)F)C(F)(F)F | inactive | – |
| O=C(O)C(F)(F)OC(F)(F)C(F)(F)OC(F)(F)F | inactive | – |
| CCOc1ccc(C(C)(C)COCc2cccc(Oc3ccccc3)c2)cc1 | inactive | – |
| CCOP(=S)(OCC)SCSCC | inactive | – |
| C=CC(=O)OCC(F)(F)C(F)F | inactive | – |
| OCC(F)(F)OC(F)(F)C(F)(F)OC(F)(F)C(F)(F)OC(F)(F)F | inactive | – |
| O=C(O)C(F)(F)OC(F)(F)C(F)(F)OC(F)(F)C(=O)O | inactive | – |
| FC(F)(F)C(F)(C(F)(F)F)C(F)(F)C(F)(F)CC1CO1 (stereo not given) | inactive | – |
| O=C(O)C(F)(OC(F)(F)C(F)(F)C(F)(F)F)C(F)(F)F (stereo not given) | inactive | – |
| CO/N=C(/C(=O)OC)c1ccccc1COc1ccccc1C | – | 28.7 µM (active) |
